Results reported in PubChem BioAssay AID652257 (The Scripps Research Institute Molecular Screening Center, 2013).
The whole screen tested about 370,000 compounds, of which about 4,800 (1.3%) were called active.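 How the source made its calls: active means inhibition above about 21% made by adding two undisclosed values (limit read from the data); inactive means the rest.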 Many of the other results were omitted from the sample, so actives are more common in it than they were.

Each compound was assayed against Protein arginine N-methyltransferase 1 (Homo sapiens) (UniProt Q99873) (assay: PRMT1 methyltransferase inhibitors, primary screen, biochemical, fluorescence polarization (AID 652257)). Conditions: recombinant PRMT1, activity-based probe fluorescence polarization; at 2.79 µM; stronger effect = higher value.
Protein arginine N-methyltransferase 1 (Homo sapiens), sequence (Q99873 whole entry, looked up): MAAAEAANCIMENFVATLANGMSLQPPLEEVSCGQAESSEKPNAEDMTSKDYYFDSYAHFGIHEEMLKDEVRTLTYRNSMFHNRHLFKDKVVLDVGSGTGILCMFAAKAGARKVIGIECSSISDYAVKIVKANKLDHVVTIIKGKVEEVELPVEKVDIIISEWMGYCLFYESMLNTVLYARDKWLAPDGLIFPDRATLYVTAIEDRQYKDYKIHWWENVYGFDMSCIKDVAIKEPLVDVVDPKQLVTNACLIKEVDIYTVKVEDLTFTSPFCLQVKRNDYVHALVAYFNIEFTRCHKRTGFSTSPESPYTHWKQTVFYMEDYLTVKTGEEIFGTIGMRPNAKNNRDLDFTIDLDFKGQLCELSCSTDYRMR
In the case of `Nc1c(C(=O)c2cccs2)sc2nsc(SCCN3CCCCC3)c12`, the inhibition is reported as 25.1% (active). With `O=C(C(=O)N1CCN(c2ccccc2)CC1)c1ccc2c(c1)OCO2` the inhibition was 0.48% (inactive). `C=CCN1C(=O)[C@@H](CC(=O)NCC2CCCCC2)[C@]2(C(=O)OC)CCCCC=C12` was tested, and the inhibition was -0.92% (inactive). With `O=C(O)c1ccc(/C=C2\SC(=S)N(NC(=O)c3ccc(Br)cc3)C2=O)cc1` the inhibition was 30.2% (active). For `N#Cc1ccc(C(C(=O)NCc2ccccc2)n2c(=O)c(-c3ccco3)nc3ccccc32)cc1` (centres undefined), the inhibition was 20.9% (inactive). `O=C(COC(=O)Cn1cnc2ccccc2c1=O)NCC12CC3CC(CC(C3)C1)C2` was tested, and the inhibition was -1.36% (inactive). In the case of `O=C(CSc1cccc[n+]1[O-])c1ccc(-c2ccccc2)cc1`, the inhibition is reported as 39.5% (active). With `O=C(CSc1nnc(-c2ccccn2)n1-c1ccc(Cl)cc1)Nc1ccccc1-c1ccccc1` the inhibition was 0.72% (inactive). For `COc1ccc(CCN2C(=O)C3CC=C(C)CC3C2=O)cc1OC` (centres undefined), the inhibition was 0.69% (inactive). `CCc1ccc(NC(=O)C(C)OC(=O)/C=C/c2cccc([N+](=O)[O-])c2)cc1` (centres undefined) was tested, and the inhibition was -0.43% (inactive). For `CCN(CC)c1ccc2oc(=O)c(C)nc2c1`, the inhibition was 46.6% (active). In the case of `NC(=O)NC(=O)CSc1nc2cc([N+](=O)[O-])ccc2n1-c1cccc(C(F)(F)F)c1`, the inhibition is reported as -3.17% (inactive). For `CCOC(=O)c1ccccc1NC(=O)c1c(N)n(C)c(=O)[nH]c1=O`, the inhibition was 1.71% (inactive). For `COc1ccc(C#CCNCc2ccc(OC)cc2OC)cc1`, the inhibition was 0.44% (inactive). `O=C(Cc1ccccc1)NCC1OCCc2ccccc21` (centres undefined) was tested, and the inhibition was 0% (inactive). In the case of `O=C(CN1C(=O)S/C(=C\c2ccccc2F)C1=O)NCCCn1ccnc1`, the inhibition is reported as 29.4% (active). `COc1ccccc1NC(=O)/C=C/C(N)=O` was tested, and the inhibition was 62.4% (active). For `CCC(=O)N(Cc1cc2ccccc2[nH]c1=O)c1ccc(OC)cc1`, the inhibition was 1.11% (inactive). `O=c1[nH]c2ccccc2s1` was tested, and the inhibition was 5.51% (inactive). In the case of `O=S1(=O)c2c(cccc2N2CCSCC2)Oc2ccccc2CN1Cc1cn(Cc2ccc(F)cc2)nn1`, the inhibition is reported as -0.69% (inactive). For `CC1=C(C)CC2C(=O)N(c3cccc4ccccc34)C(=O)C2C1` (centres undefined), the inhibition was 42% (active). With `OCCn1c(-c2ccccc2)csc1=Nc1ccccc1` the inhibition was 63.9% (active). In the case of `COC(=O)C1=C(C)NC(=S)NC1c1ccc(OC)cc1` (centres undefined), the inhibition is reported as -3.18% (inactive). In the case of `Clc1cccc2c1C1CC2CCN1Cc1ccccc1` (centres undefined), the inhibition is reported as -1.44% (inactive). In the case of `COc1ccc(C(=O)CSc2nnc(-c3cnccn3)n2-c2ccc(C)cc2)cc1`, the inhibition is reported as -1.24% (inactive). For `Cc1[nH]c2ccccc2c1C(=O)C(C)Sc1nnc(C2CC2)o1` (centres undefined), the inhibition was 2.13% (inactive). With `C=C(C)CNC(=S)/N=c1\scc(C)n1CC` the inhibition was 2.72% (inactive). `CCCNC(=O)C1CC(=O)N(c2ccc(OCc3ccccc3)cc2)C1` (centres undefined) was tested, and the inhibition was -0.86% (inactive). With `Oc1c(C(c2cccs2)N2CCN(c3ccc(F)cc3)CC2)sc2ncnn12` (centres undefined) the inhibition was -2.78% (inactive). `O=C(NCCc1ccc(Cl)cc1Cl)c1cc([N+](=O)[O-])c[nH]c1=O` was tested, and the inhibition was -1.63% (inactive). `Cc1cc(NC(=O)CSCC(=O)NC(C)c2ccccc2)no1` (centres undefined) was tested, and the inhibition was -1.57% (inactive). In the case of `COc1ccc(C2CC(c3cccs3)=Nc3ccccc3S2)cc1OC` (centres undefined), the inhibition is reported as 63.7% (active). `C[C@@H](NC(=O)OC(C)(C)C)c1nnc(S(=O)(=O)Cc2ccccc2)o1` was tested, and the inhibition was 21.3% (active). `CCN1C(=O)N[C@@H]2C[C@H](C(=O)N3CCCC3)[C@H](C)[C@H](c3ccccc3)C[C@@H]21` was tested, and the inhibition was -4.4% (inactive). With `Cc1ccc(C(=O)N(Cc2ccccn2)CC2CCCO2)cc1` (centres undefined) the inhibition was -2.09% (inactive). With `O=C(COC(=O)c1ccccc1SCC(=O)N1CCCC1)Nc1ccccc1OC(F)F` the inhibition was 2.04% (inactive). For `O=C(COC(=O)COc1cc(Cl)c(Cl)cc1Cl)NC1CC1`, the inhibition was 0.44% (inactive). For `CC(C)(C)NC(=O)CSC(=Nc1ccccc1F)NC#N`, the inhibition was 8.54% (inactive). `CC(C)=C1C2CCC1C1C(=O)N(NC(=O)c3ccco3)C(=O)C21` (centres undefined) was tested, and the inhibition was -2.54% (inactive). For `O=C(Oc1ccccc1C(=S)N1CCCCC1)c1cc([N+](=O)[O-])cc([N+](=O)[O-])c1`, the inhibition was 41.9% (active). For `CC[C@@H](CCC(=O)N(c1ccccc1)c1ccccc1)C1CC1`, the inhibition was -2.74% (inactive). With `Cc1ccc(S(=O)(=O)NCCC(c2ccccc2)c2ccccc2)cc1C(=O)O` the inhibition was -5.2% (inactive). With `CCC(=O)Nc1ccc2c(c1)C(=O)N(C)[C@@H]1CC[C@@H](CC(=O)NCCc3ccccc3)O[C@H]1CO2` the inhibition was 1.16% (inactive). With `CC(=O)Nc1nc2ncccn2c1-c1ccc(C(F)(F)F)cc1` the inhibition was 5.51% (inactive). `CC(C)NC(=O)NNc1c(Cl)cncc1Cl` was tested, and the inhibition was -2.84% (inactive). `COC(=O)c1ccccc1-n1cc(COC(=O)NCCc2ccccc2)nn1` was tested, and the inhibition was -0.03% (inactive). `CCN(CC)C(=O)c1nc[nH]c1C(=O)N(C)Cc1ccccc1` was tested, and the inhibition was 0.76% (inactive). With `O=C(c1ccc[nH]c1=S)N1CCN(S(=O)(=O)c2ccc(Br)cc2Cl)CC1` the inhibition was 31.8% (active). With `COP(=O)(O)CNC(=O)OCc1ccccc1` the inhibition was -3.79% (inactive). `COc1cc(CN2CC(C)CC(C)C2)cc([N+](=O)[O-])c1O` (centres undefined) was tested, and the inhibition was -0.22% (inactive). `Cc1ccccc1CN1CCCCC(NC(=O)Nc2ccccc2F)C1=O` (centres undefined) was tested, and the inhibition was -0.07% (inactive). With `C=CCN(C)CC#Cc1ccccc1` the inhibition was -2.36% (inactive). With `CCC(=O)c1c(CC)c2n3c1=CC[C@H]3CC(Br)C=2` (some centres undefined) the inhibition was 0.28% (inactive). `O=C1c2ccccc2C(=O)N1CCC(c1ccccc1)c1ccco1` (centres undefined) was tested, and the inhibition was 8.33% (inactive).
